# Bioassay records from PubChem.
# TbREL1 inh: TbREL1 inhibition, primary screen | inhibition, % at 9.66 µM | TbREL1 RNA ligation, FRET fluorescence | P86926 | AID 1117264 | actives 0.49% (n = 89,000);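 active = inhibition above the mean inhibition across all screened compounds plus 3 SD, cut at about 11% in these data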;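 also: 0% = plate median of test wells and 100% = NSC42067 control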
# Target sequence (P86926 whole entry, looked up): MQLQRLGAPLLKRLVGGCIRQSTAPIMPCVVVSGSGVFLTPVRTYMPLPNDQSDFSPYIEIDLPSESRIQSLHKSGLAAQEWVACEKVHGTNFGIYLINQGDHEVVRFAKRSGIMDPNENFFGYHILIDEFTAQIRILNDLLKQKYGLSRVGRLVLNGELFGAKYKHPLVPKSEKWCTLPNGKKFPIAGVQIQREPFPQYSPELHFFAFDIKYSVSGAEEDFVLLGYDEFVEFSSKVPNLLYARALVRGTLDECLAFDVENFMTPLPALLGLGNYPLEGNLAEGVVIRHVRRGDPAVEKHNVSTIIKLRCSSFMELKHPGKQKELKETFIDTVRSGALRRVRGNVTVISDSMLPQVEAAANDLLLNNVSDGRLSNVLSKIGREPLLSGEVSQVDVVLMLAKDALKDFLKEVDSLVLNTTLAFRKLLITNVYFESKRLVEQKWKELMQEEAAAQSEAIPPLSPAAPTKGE
# TbREL1 confirm: TbREL1 inhibition, confirmation; shares compounds with TbREL1 inh; AID 1117282; inhibition, % at 9.66 µM; actives 37% (n = 390); TbREL1 RNA ligation, FRET fluorescence;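 active = mean inhibition across replicates above a set limit taken from the earlier primary screen, cut at about 11% in these data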;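 also: 0% = REL1 with substrate and DMSO and 100% = REL1 plus control inhibitor NSC42067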
# Starred values were filed as active, the others as inactive. Shown is part of a subset that was picked to be rich in hits.
SMILES,TbREL1 inh,others
CCOC(=O)[C@]12Cc3cc(Cl)ccc3[C@H]1N(C1CCCCC1)C(=O)c1cc(OC)ccc12,3,
Cc1ccccc1Cc1c(C)nc2nc(SCC(=O)N3CCC4(CC3)OCCO4)nn2c1C,-5,
Cc1cccc(C(C)c2cnc[nH]2)c1C (stereo unspecified),1,
O=c1[nH]c(O)c(N=Nc2ccc(SC(F)F)cc2)c(=O)[nH]1,0,
COCCOC(=O)c1c(N)n(Cc2ccc(OC)cc2)c2nc3ccccc3nc12,0,
O=C1NC(=O)C(=Cc2ccc(-c3ccc(F)cc3O)o2)C(=O)N1,16*,TbREL1 confirm=15*
CCCCNC(=O)c1c(N)n(CCCOC)c2nc3ccccc3nc12,12*,TbREL1 confirm=34*
O=C(CCCCCn1c(=S)[nH]c2ccccc2c1=O)N1CCC2(CC1)OCCO2,-6,
COCCCn1c(N)c(C(=O)OCCOC)c2nc3ccccc3nc21,8,
[O-]c1ccccc1-[n+]1c(-c2ccccc2)cc(-c2ccccc2)cc1-c1ccccc1,8,
CCCOC(=O)c1ccc(-[n+]2c(-c3ccccc3)cc(-c3ccccc3)cc2-c2ccccc2)cc1,10,
CN1CSC(=S)N(C)C1,-2,
COC(=O)C1=C(c2cccc(OCc3ccccc3)c2)C[C@@H]2CC[C@H]1N2C(=O)NCCOc1ccccc1,2,
COc1ccc(-n2c(O)c(C(C)=NCc3ccc4c(c3)OCO4)c(=O)[nH]c2=O)cc1,2,
Cc1nc2c(=O)n(C)c(=O)nc-2n(C)n1,64*,TbREL1 confirm=89*
O=C(NC1CC2CCCC(C1)N2)c1ccccc1 (stereo unspecified),-1,
Cc1cccc(C(=O)NC(Oc2ccccc2)C(Cl)(Cl)Cl)c1 (stereo unspecified),1,
Cc1cc(/C=C2/C(=O)NC(=O)N(c3ccccc3)C2=O)c(C)n1-c1ccc(F)cc1,3,
Nc1c(C(=O)NC2CCCC2)c2nc3ccccc3nc2n1CC1CCCO1 (stereo unspecified),27*,TbREL1 confirm=12*
C[C@]12CC[C@@H](O)CC1=CCC1C2CC[C@@]2(C)C1C[C@@H](F)[C@H]2O (stereo partly specified),-3,
COC(=O)C1=C(c2cccc(OCc3ccccc3)c2)C[C@@H]2CC[C@H]1N2C(=O)NCc1cc(C)oc1C(F)(F)F,0,
C=CC[N+]1(C)C2CCC1CC(O)C2 (stereo unspecified),-4,
COC(=O)c1c(N)n(Cc2ccc(OC)cc2)c2nc3ccccc3nc12,0,
CC(NC(=O)OC1CC2CCC1(C)C2(C)C)P(=O)(Oc1ccccc1)Oc1ccccc1 (stereo unspecified),-4,
Brc1ccc(-[n+]2c(-c3ccccc3)cc(-c3ccccc3)cc2-c2ccccc2)cc1,12*,TbREL1 confirm=4
SMILES,TbREL1 inh,others
COP(=O)(OC)C(C)NC(=O)OCc1ccccc1 (stereo unspecified),0,
CC12CC1(C)C(=O)N(c1cc(Cl)cc(Cl)c1)C2=O (stereo unspecified),1,
C[n+]1c(-c2ccccc2)cc(CCCCc2cc(-c3ccccc3)[n+](C)c(-c3ccccc3)c2)cc1-c1ccccc1,13*,
COC12c3ccccc3-c3ccccc3C1C(C(=O)O)C2C(=O)O (stereo unspecified),0,
Cc1ccc(C(O)(C(=O)OC(C)C)C(O)c2ccc(F)cc2)cc1 (stereo unspecified),3,
C#CCOCOCC#CCN(CC)CC,-4,
CCCCN1CCN(C(=O)COc2cc(=O)n(C)c3ccccc23)CC1,-4,
Cc1ccc(-n2c(C)cc(/C=C3/C(=O)NC(=O)N(Cc4ccco4)C3=O)c2C)cc1,-1,
CCCN(CC#CCO)CCC,-5,
CN1CCC(n2nccc2N)CC1,1,
Cc1cc(/C=C2\C(=O)NC(=O)N(Cc3ccco3)C2=O)c(C)n1-c1ccc(C(=O)O)cc1,16*,TbREL1 confirm=3
O=C(Cn1ccc2ccccc2c1=O)NCC(=O)N1CCC2(CC1)OCCO2,11*,
O=C(NC(CCC(O)CO)P(=O)(Oc1ccccc1)Oc1ccccc1)OCc1ccccc1 (stereo unspecified),-1,
O=C(CNCc1c(F)cccc1F)N1CCC2(CC1)OCCO2,1,
Oc1ccccc1-[n+]1c(-c2ccccc2)cc(-c2ccccc2)cc1-c1ccccc1,0,
COC(=O)C1=C(c2cc3ccccc3o2)C[C@@H]2CC[C@H]1N2C(=O)NCCCOC(C)C,0,
CN(C)S(=O)(=O)c1cc(NC(=O)COC(=O)Cc2ccccc2)ccc1Cl,-1,
Cc1ccc(-c2cc(-c3ccccc3)cc(-c3ccccc3)[n+]2-c2ccc(C(=O)O)cc2)cc1,-1,
Nc1ccnn1C1CCNCC1,23*,TbREL1 confirm=5
Nc1c(C(=O)OCC2CCCO2)c2nc3ccccc3nc2n1Cc1cccs1 (stereo unspecified),4,
